Assay results as given in the supplement of paper PMC6522484.
± gives the standard deviation of the averaged measurements.

Key:
DLD1 [1] = assay: cell viability (CellTiter-Glo) relative to plate median (fraction of plate median); higher = more viable cells; details: 5 µM; treatment time 24 h; reporter: 7TFP
Outline: (§1)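 Cells were seeded in 384-well plates; these were colorectal cancer lines stably transduced with lentiviral 7TFP or TCF4/Wnt firefly luciferase reporters. After 24 h, library compounds went in at a final 5 µM, and exposure lasted 24 h. Parallel plates were then read for firefly luciferase or CellTiterGlo luminescence, each well normalised to its plate median, with two independent replicates averaged.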

HCT116 = assay: as above; details: 5 µM; treatment time 24 h; reporter: TCF4/Wnt
Outline: as §1

SW480 [2] = assay: as above; details: 5 µM; treatment time 24 h; reporter: 7TFP
Outline: as §1

DLD1 [3] = assay: TCF/Wnt firefly luciferase reporter signal relative to plate median (fraction of plate median); higher = higher Wnt reporter signal; details: 5 µM; treatment time 24 h; reporter: 7TFP
Outline: as §1

SW480 [4] = assay: as above; details: 5 µM; treatment time 24 h; reporter: 7TFP
Outline: as §1

Row | Compound | cell viability (DLD1 [1]) | cell viability (HCT116) | cell viability (SW480 [2]) | TCF/Wnt firefly luciferase reporter signal (DLD1 [3]) | TCF/Wnt firefly luciferase reporter signal (SW480 [4])
1 | CN(C)CCC=C1c2ccccc2COc2ccccc21 | 0.994 ± 0.052 | 1.01 ± 0.021 | 0.949 ± 0.032 | 1.06 ± 0.028 | 1.07 ± 0.014
2 | Fc1ccc(C(c2ccc(F)cc2)N2CCN(C/C=C/c3ccccc3)CC2)cc1 | 1.06 ± 0.042 | 0.962 ± 0.069 | 1.06 ± 0.057 | 0.961 ± 0.18 | 0.917 ± 0.016
3 | COc1ccc(-c2oc3ccccc3c(=O)c2O)cc1OC | 0.969 ± 0.087 | 0.912 ± 0.024 | 1.05 | 0.923 ± 0.0099 | 1.18 ± 0.028
4 | C1N2CN3CN1CN(C2)C3 | 1.04 ± 0.085 | 1.08 ± 0.12 | 0.978 ± 0.028 | 0.985 ± 0.05 | 1.02 ± 0.028
5 | CC(=O)Nc1cccc(O)c1 | 0.933 ± 0.17 | 1.1 ± 0.028 | 1.03 ± 0.021 | 0.949 ± 0.14 | 0.939 ± 0.13
6 | Nc1nc(=O)c2[nH]c(=O)cnc2[nH]1 | 1.01 ± 0.14 | 1.06 ± 0.078 | 0.954 ± 0.018 | 0.981 ± 0.098 | 0.987 ± 0.075
7 | C=CC(C)(O)CCC=C(C)CCC=C(C)C (mixture of isomers) | 1.09 | 0.977 ± 0.075 | 0.94 ± 0.0028 | 0.8335 ± 0.00071 | 0.851 ± 0.15
8 | COCCCOc1cc(C[C@@H](C[C@H](N)[C@@H](O)C[C@H](C(=O)NCC(C)(C)C(N)=O)C(C)C)C(C)C)ccc1OC | 0.99 ± 0.029 | 0.962 ± 0.068 | 0.974 ± 0.0057 | 0.991 ± 0.07 | 1.07 ± 0.021
9 | COc1cc(Cc2cnc(N)nc2N)cc(OC)c1OC | 0.988 ± 0.013 | 1 ± 0.15 | 0.991 ± 0.013 | 1 ± 0.057 | 0.831 ± 0.17
10 | NCCOB(c1ccccc1)c1ccccc1 | 0.968 ± 0.037 | 0.933 ± 0.042 | 0.96 ± 0.0071 | 1.135 ± 0.0071 | 1.04
11 | O=C(O)C1=C(CSc2nnnn2CS(=O)(=O)O)CS[C@@H]2[C@H](NC(=O)[C@H](O)c3ccccc3)C(=O)N12 | 0.951 ± 0.025 | 1.05 ± 0.071 | 0.973 ± 0.052 | 0.915 ± 0.023 | 0.968 ± 0.04
12 | COc1ccc2c(c1)OC1(O)COc3cc(OC)c(OC)cc3C1=C2 (stereo not given) | 1.01 ± 0.035 | 1.05 ± 0.05 | 1.08 ± 0.035 | 0.985 ± 0.13 | 0.895 ± 0.075
13 | COc1ccc(C(=O)O)c(O)c1OC | 0.991 ± 0.055 | 0.977 ± 0.12 | 0.9195 ± 0.00071 | 0.803 ± 0.069 | 0.905 ± 0.19
14 | CC(=O)c1ccc2c(c1)N(CCCN(C)C)c1ccccc1S2 | 0.976 ± 0.048 | 0.931 ± 0.037 | 0.964 ± 0.016 | 1.06 ± 0.2 | 0.913 ± 0.12
15 | CC[C@H](c1ccc(O)cc1)[C@@H](CC)c1ccc(O)cc1 | 1.05 ± 0.028 | 1.12 ± 0.078 | 1.04 ± 0.057 | 1.125 ± 0.0071 | 1.09 ± 0.092
16 | O=C(O)c1cc2ccccc2[nH]1 [Indol-2-carboxylic acid] | 0.972 ± 0.097 | 0.92 ± 0.016 | 0.9215 ± 0.0064 | 0.8775 ± 0.005 | 0.955 ± 0.042
17 | OCc1ccccc1O[C@@H]1O[C@H](CO)[C@@H](O)[C@H](O)[C@H]1O | 0.971 ± 0.098 | 0.971 ± 0.056 | 0.969 ± 0.0042 | 0.862 ± 0.099 | 0.967 ± 0.042

Row | Compound | cell viability (DLD1 [1]) | cell viability (HCT116) | cell viability (SW480 [2]) | TCF/Wnt firefly luciferase reporter signal (DLD1 [3]) | TCF/Wnt firefly luciferase reporter signal (SW480 [4])
18 | CC(C)=CCc1c2c(c3occ(-c4ccc(O)cc4)c(=O)c3c1O)C=CC(C)(C)O2 | 0.955 ± 0.093 | 0.98 ± 0.028 | 0.99 ± 0.015 | 1.1 ± 0.099 | 0.914 ± 0.099
19 | CCOC(=O)Nc1nc2ccccc2[nH]1 | 1.03 ± 0.028 | 0.887 ± 0.016 | 1.06 ± 0.035 | 0.971 ± 0.056 | 0.959 ± 0.0057
20 | CC(=O)N[C@@H](Cc1c[nH]c2ccccc12)C(N)=O | 1.07 ± 0.11 | 0.831 ± 0.1 | 1.07 ± 0.028 | 1.04 ± 0.18 | 0.891 ± 0.061
21 | O=c1cc(-c2cccc(O)c2)oc2ccc(O)cc12 | 1.05 ± 0.09 | 0.98 ± 0.0057 | 1 ± 0.036 | 1.19 ± 0.16 | 1.19 ± 0.14
22 | NC(=O)c1ccc([N+](=O)[O-])cc1Cl | 1.02 ± 0.047 | 1.1 ± 0.057 | 1 ± 0.014 | 0.894 ± 0.19 | 0.967 ± 0.075
23 | CCCCN1CCCCC1C(=O)Nc1c(C)cccc1C (stereo not given) | 1.02 ± 0.055 | 0.949 ± 0.071 | 1.06 ± 0.042 | 0.901 ± 0.081 | 0.887 ± 0.047
24 | CC(C)=CCc1c2c(c(O)c3c(=O)c(O)c(-c4ccccc4)oc13)C=CC(C)(C)O2 | 1.03 ± 0.052 | 0.998 ± 0.088 | 1.025 ± 0.0071 | 0.935 ± 0.0099 | 0.974 ± 0.011
25 | Cc1cc(-c2ccccc2)nnc1NCCN1CCOCC1 | 1.005 ± 0.0071 | 0.946 ± 0.077 | 1.03 ± 0.014 | 1.02 ± 0.035 | 1.05 ± 0.057
26 | CC1(C)S[C@@H]2[C@H](NC(=O)[C@H](C(=O)O)c3ccsc3)C(=O)N2[C@H]1C(=O)O | 1.09 ± 0.092 | 1.045 ± 0.0071 | 1.03 ± 0.052 | 0.871 ± 0.069 | 1.075 ± 0.0071
27 | COc1c2occc2cc2ccc(=O)oc12 | 1.04 ± 0.05 | 1.02 ± 0.089 | 1.05 ± 0.014 | 1.09 ± 0.21 | 1.1 ± 0.057
28 | CCCCCCCCCCCCCCCC[N+](C)(C)C | 0.9465 ± 0.0021 | 0.907 ± 0.093 | 0.969 ± 0.12 | 0.754 ± 0.12 | 0.701 ± 0.093
29 | C(=C\c1ccccc1)/CN1CCN(C(c2ccccc2)c2ccccc2)CC1 | 0.989 ± 0.072 | 1.09 ± 0.021 | 1.035 ± 0.0071 | 1.17 ± 0.11 | 0.936 ± 0.15
30 | CC(=O)c1ccc[nH]1 | 0.992 ± 0.04 | 1.03 ± 0.048 | 1.025 ± 0.0071 | 0.87 ± 0.23 | 0.798 ± 0.14
31 | CC(=O)OCC(=O)[C@@]12OC(C)(C)O[C@@H]1C[C@H]1[C@@H]3C[C@H](F)C4=CC(=O)C=C[C@]4(C)[C@@]3(F)[C@@H](O)C[C@@]12C | 1.01 ± 0.023 | 1 ± 0.05 | 0.969 ± 0.044 | 1.03 ± 0.072 | 1.06 ± 0.093
32 | C[C@H](CS)C(=O)N1CCC[C@H]1C(=O)O | 1.04 ± 0.097 | 1.02 ± 0.1 | 1.09 ± 0.014 | 1.04 ± 0.042 | 1.06 ± 0.021
33 | C[C@H]1COc2c(N3CCN(C)CC3)c(F)cc3c(=O)c(C(=O)O)cn1c23 | 0.891 ± 0.025 | 0.966 ± 0.04 | 0.984 ± 0.023 | 0.996 ± 0.049 | 1.04 ± 0.093
